Shown are actives, neighbours in structure and some others; about 6.9% of the full set was active somewhere.
Mdm2-MdmX inh: inhibitors of human Mdm2/MdmX interaction; O15151+Q00987; SaOS-2 split-luciferase Mdm2/MdmX complementation, luminescence; inhibition, % at 8 µM; 330,000 tested, 3% active;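 active = inhibition of at least 50% at 8 µM in the primary screen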
Beta apoptosis: blocks beta cell apoptosis; INS-1E cytokine-induced death, ATP luminescence, 48 h; percent of positive-control rescue, neutral wells zero; protection from apoptosis, % (no concentration beside the values); 300,000 tested, 0.8% active;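 active = Every replicate reaches about 75%, or at least half do and their mean reaches it too, limit read from the data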;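 also: 0% = cytokine-treated negative control wells and 100% = positive control rescue; higher means more ATP so stronger rescue from cytokine killing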
CSC inhib: cancer stem cell inhibition | cancer stem cell-like cells viability, luminescence | inhibition, % at 7.5 µM | 300,000 tested, 1.1% active | AID 2717; in the data active = inhibition above about 75%; tested in HMLE shEcad cells
SKKanGAS inh: inhibitors of SKKanGAS S. pyogenes growth in kanamycin (SK-promoter or general growth effect). 300,000 tested, 1.3% active. inhibition, % at 7.5 µM. BacTiter-Glo, 6 h;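 active = mean replicate score, as percent of positive control median, at least 50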;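 also: strain carries kanamycin resistance gene driven by streptokinase promoter and grows in 40 µg/ml kanamycin; loss of luminescence reflects streptokinase promoter inhibition or plain growth inhibition; 0% = median of DMSO wells and 100% = positive control at its reference dose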
MPTP inh: permeability transition pore inhibition. inhibition, % at 10 µM. 360,000 tested, 1.4% active. isolated mouse mitochondria, Ca2+ swelling absorbance, 30 min. AID 602449;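 active = inhibition of 50% or more, scaled per plate between neutral and stimulator controls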;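 also: 0% = DMSO wells given calcium and 100% = 1 mM EGTA wells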
NR3A LBD binder: modulates the human NR3A ligand-binding domain. NR3A LBD differential scanning fluorimetry, Tm shift; 0% = protein alone, 100% = glycine-bound protein. Tm shift relative to glycine control, % at 25 µM. 340,000 tested, 2.5% active. AID 1259313;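 active = melting temperature shift of at least 10% of the positive control shift, at one fixed dose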
Numbers without * were called inactive.

Results for c1cc(-c2noc(CC3CCCCC3)n2)ccn1 ?
Mdm2-MdmX inh: -4; Beta apoptosis: 79*; CSC inhib: -3; SKKanGAS inh: 10; MPTP inh: -1; NR3A LBD binder: 1

How did CC(=O)O[C@H]1CC[C@]2(C)[C@H]3CC=C4[C@@H]5[C@@H](C)[C@H](C)CC[C@]5(C(=O)O)CC[C@@]4(C)[C@]3(C)CC[C@H]2C1(C)C do in these assays?
Mdm2-MdmX inh: 35; Beta apoptosis: 15; CSC inhib: -16; SKKanGAS inh: 107*

How did COc1ccccc1NC(=O)c1ccc(NS(=O)(=O)c2cccc3cccnc23)cc1 do in these assays?
Mdm2-MdmX inh: 14; Beta apoptosis: -4; CSC inhib: 7; SKKanGAS inh: -3; MPTP inh: -18; NR3A LBD binder: 18*

What do the screens show for `CC(C)N1C(=O)C(=O)N(CC(=O)N(C)c2ccccc2)C1=O`?
Mdm2-MdmX inh: 5; Beta apoptosis: -6; MPTP inh: 1; NR3A LBD binder: 4

What do the screens show for `CC(OC(=O)c1cnc2ccccc2n1)c1ccccc1Cl` (stereo not drawn)?
Mdm2-MdmX inh: 6; Beta apoptosis: -1; CSC inhib: -5; SKKanGAS inh: 15; MPTP inh: 0; NR3A LBD binder: -1

How did COc1cc(C2C(C#N)=C(N)OC3=C2C(=O)CC(C)(C)C3)cc2c1OCO2 (stereo not drawn) do in these assays?
Mdm2-MdmX inh: 3; Beta apoptosis: -4; CSC inhib: -2; SKKanGAS inh: -1; MPTP inh: 3; NR3A LBD binder: 1

How did CCCNc1c(NC(=O)c2ccc3c(c2)OCO3)c(=O)oc2ccccc12 do in these assays?
Mdm2-MdmX inh: -1; Beta apoptosis: 3; CSC inhib: -9; SKKanGAS inh: -8; MPTP inh: -2; NR3A LBD binder: -1

Results for CN(C)CCNC(=O)C(=O)c1c(-c2ccccc2)cc2ccccn12 ?
Mdm2-MdmX inh: -27; Beta apoptosis: 0; CSC inhib: -8; SKKanGAS inh: -4; MPTP inh: 0; NR3A LBD binder: 242*

What do the screens show for `Cc1ccccc1CNc1ncnc2cc(Cl)ccc12`?
Mdm2-MdmX inh: 6; Beta apoptosis: 3; CSC inhib: 21; SKKanGAS inh: -2; MPTP inh: 1; NR3A LBD binder: 0

Results for O=S(=O)(c1ccc(Cl)cc1)N1CCC(O)(CN2CCN(Cc3ccccc3)CC2)CC1 ?
Mdm2-MdmX inh: 15; Beta apoptosis: 0; CSC inhib: 24; SKKanGAS inh: -6; MPTP inh: 0; NR3A LBD binder: -1

What do the screens show for `CC(Oc1cc2oc(=O)c3c(c2cc1Cl)CCC3)C(=O)NCCCN1CCCC1=O` (stereo not drawn)?
Mdm2-MdmX inh: 11; Beta apoptosis: 4; CSC inhib: -3; SKKanGAS inh: -1; MPTP inh: -1; NR3A LBD binder: 2

What do the screens show for `O=C(COC(=O)CSc1ccc([N+](=O)[O-])cc1)NCCC1=CCCCC1`?
Mdm2-MdmX inh: -31; Beta apoptosis: -2; MPTP inh: 0; NR3A LBD binder: 0

How did CCOC(=O)c1cccc(N2C(N)=NC(N)=NC2(C)C)c1 do in these assays?
Mdm2-MdmX inh: 20; Beta apoptosis: -8; CSC inhib: -41; SKKanGAS inh: 91*; MPTP inh: -1; NR3A LBD binder: 0

How did Cc1cc(OCC(=O)N2CCN(c3ccccn3)CC2)c(C)cc1Br do in these assays?
Mdm2-MdmX inh: 9; Beta apoptosis: -4; CSC inhib: 0; SKKanGAS inh: 2; MPTP inh: 0; NR3A LBD binder: 0

What do the screens show for `COc1ccc(C(=O)Nn2cnnc2)cc1`?
Mdm2-MdmX inh: -20; Beta apoptosis: -7; CSC inhib: -7; SKKanGAS inh: 0; MPTP inh: 0; NR3A LBD binder: -1

Results for CC(=O)n1cc(/C=N/NC(=O)c2ccc([N+](=O)[O-])cc2)c2ccccc21 ?
Mdm2-MdmX inh: 14; Beta apoptosis: 5; CSC inhib: 19; SKKanGAS inh: 6; MPTP inh: 0; NR3A LBD binder: 21*

What do the screens show for `CN(C)C(CNC(=O)c1cccc(S(=O)(=O)Nc2ccc(SC(F)F)cc2)c1)c1ccccc1` (stereo not drawn)?
MPTP inh: 2; NR3A LBD binder: -1

What do the screens show for `O=C1C=C(c2ccc(Cl)c(C(F)(F)F)c2)C[C@@H](c2ccc(Cl)cc2)C1`?
Mdm2-MdmX inh: 32; Beta apoptosis: 0; CSC inhib: 116*; MPTP inh: 1; NR3A LBD binder: -16

What do the screens show for `O=C(Nc1nnc(-c2ccc(F)cc2)o1)c1cccc([N+](=O)[O-])c1`?
Mdm2-MdmX inh: 40; Beta apoptosis: 14; CSC inhib: 62; SKKanGAS inh: 84*; MPTP inh: -4; NR3A LBD binder: -16

How did CC(=O)Nc1ccc(NC(=O)/C=C/c2cccc(C(F)(F)F)c2)cc1 do in these assays?
Mdm2-MdmX inh: -22; Beta apoptosis: -3; CSC inhib: 8; SKKanGAS inh: -16; MPTP inh: 2; NR3A LBD binder: 18*

How did O=C(N/N=C/c1ccc([N+](=O)[O-])cc1)c1ccc(COc2ccccc2-c2ccccc2)cc1 do in these assays?
Mdm2-MdmX inh: 11; Beta apoptosis: 9; CSC inhib: 35; SKKanGAS inh: 6; MPTP inh: 44; NR3A LBD binder: 16*

What do the screens show for `Cc1nn(Cc2ccccc2)c(C)c1NC(=O)Cn1nc([N+](=O)[O-])c(Cl)c1C`?
Mdm2-MdmX inh: 2; Beta apoptosis: -8; CSC inhib: -12; SKKanGAS inh: -2; MPTP inh: 0; NR3A LBD binder: 0

How did Cc1ccc(C)c(CN2C(=O)c3ccccc3S(=O)(=O)c3ccc(C(=O)N4CCN(C)CC4)cc32)c1 do in these assays?
Mdm2-MdmX inh: 15; Beta apoptosis: 4; CSC inhib: -10; SKKanGAS inh: 7; MPTP inh: 0; NR3A LBD binder: -1

What do the screens show for `COc1ccc(C(=O)Nc2nnc(-c3ccccc3)o2)cc1OC`?
Mdm2-MdmX inh: 13; Beta apoptosis: -3; CSC inhib: 18; SKKanGAS inh: 50*; MPTP inh: -2; NR3A LBD binder: -11

How did O=C(Cc1ccccc1Cl)N1CCN(c2ncccn2)CC1 do in these assays?
Mdm2-MdmX inh: 5; Beta apoptosis: -3; CSC inhib: 7; SKKanGAS inh: 4; MPTP inh: -1; NR3A LBD binder: 12*

Results for CCC(CO)[n+]1c(C)cc(/C=C2\Sc3ccccc3N2Cc2ccccc2)cc1C (stereo not drawn) ?
Beta apoptosis: 105*; CSC inhib: 26; MPTP inh: 4; NR3A LBD binder: -1

Results for CC(C)OP(=O)(OC(C)C)C(Nc1ccccc1)c1ccc2c(c1)OCO2 (stereo not drawn) ?
Mdm2-MdmX inh: 3; Beta apoptosis: -2; CSC inhib: 2; SKKanGAS inh: -1; MPTP inh: 2; NR3A LBD binder: 12*
